Test results published in PubChem BioAssay (Tox21).
Results filed as inconclusive are left out. Calls of active or inactive are those of the source. Calls come from the whole dose curve; as a rule, active = well fitted cell-killing curve with a large enough effect in the repeat runs; inconclusive = weak or mixed curves; inactive = flat fitted curve, though single readings scatter.

assay: qHTS RealTime-Glo MT Cell Viability Assay in HepG2 cells - 8 hour (AID 1224873); conditions: RealTime-Glo luminescence; series mostly up to 76.8 µM; viability change, negative = cytotoxic: at the top concentration; note: nearly all actives have a fitted effect of over 55% in size
From the text: National Center for Advancing Translational Sciences [NCATS]
NIH Chemical Genomics Center [NCGC]
U.S. Environmental Protection Agency [EPA]
National Institutes of Environmental Health Sciences [NIEHS]
National Toxicology Program [NTP]
U.S. Food and Drug Administration [FDA]
Measure of cell viability is critical in the cell-base assay. Analysis of cell viability is necessary for the characterization of cell responses to cytotoxic drugs and environmental stress. A RealTime-Glo MT Cell Viability Assay to monitor cell viability in real time of continues cell culture during 40 hours of compound treatment was used to screen Tox21 10K library compounds in HepG2 cells. The RealTime-Glo MT Cell Viability Assay is a nonlytic, homogeneous, bioluminescent method to measure cell viability in real time using a simple, plate-based method. The assay involves adding NanoLuc luciferase and a cell-permeant prosubstrate to cells in culture. Viable cells reduce the proprietary prosubstrate to generate a substrate for NanoLuc luciferase. This substrate diffuses from cells into the surrounding culture medium, where it is rapidly used by the NanoLuc Enzyme to produce a luminescent signal. The signal correlates with the number of viable cells, making the assay well suited for cytotoxicity studies.
Tox21 Assay Protocol Summary:
The mixture of HepG2 cell suspension and reagents were dispensed at 600cells/6 ul/well in 1536-well tissue culture treated black solid bottom plates using a Multidrop dispenser. After the assay plates were incubated at a 37 C/5% CO2 incubator for 5 hours, 23 nL of compounds dissolved in DMSO, positive and negative controls was transferred to the assay plate by a pintool work station. The plates were incubated at 37 C for 40 hours. The luminescence intensity were measured at 0h, 8h, 16h, 24h, 32h and 40h time points using ViewLux plate reader during compound treatment.
% is set by controls: 0 for no effect and ±100 for the full control effect.

| Compound | viability change, negative = cytotoxic |
| --- | --- |
| CCCCCCCCCCCCCCCCCC(=O)OCCCCCCCCCCCCCC(C)C | 0.961% (inactive) |
| COc1ccc(N=[N+]([O-])c2ccc(OC)cc2)cc1 | -8.21% (inactive) |
| CCCC=O | 3.66% (inactive) |
| CCN(CC)C(=O)c1ccc(O)c(OC)c1 | 6.88% [at 35.3 µM] (inactive) |
| Cc1ccccc1C(=O)O | 0.459% (inactive) |
| c1ccc(SCCSc2ccccc2)cc1 | 1.91% (inactive) |
| CC1=CCC2C(C1)C2(C)C (stereo not given) | 2.02% (inactive) |
| NC1CCN(c2cccc(Cl)n2)CC1 | 2.53% [at 35.3 µM] (inactive) |
| NC(=O)CCCCC1CCSS1 (stereo not given) | 8.57% [at 35.3 µM] (inactive) |
| CO[Si](CCCNCCC[Si](OC)(OC)OC)(OC)OC | 1.47% (inactive) |
| CCCCCCCCCCCCCCCCCCOCC(O)CO (stereo not given) | -5.79% [at 35.3 µM] (inactive) |
| CC1CCN(CCCC(=O)c2ccc(F)cc2)CC1 | 9.9% [at 35.3 µM] (inactive) |
| CCCCCCC(CCCCCCCCCCC(=O)OCC(COC(C)=O)OC(C)=O)OC(C)=O (stereo not given) | 1.25% [at 35.3 µM] (inactive) |
| O=[N+]([O-])c1ccc(CCO)cc1 | -1.54% (inactive) |
| O=C1C(CCS(=O)c2ccccc2)C(=O)N(c2ccccc2)N1c1ccccc1 (stereo not given) | 0.14% [at 35.3 µM] (inactive) |
| OCC(O)[C@@H](O)[C@H](O)[C@H](O)CO[C@H]1O[C@H](CO)[C@@H](O)[C@H](O)[C@H]1O (stereo not given in full) | 0.045% (inactive) |
| O=C1OC(=O)c2cc([N+](=O)[O-])ccc21 | -0.303% (inactive) |
| C[C@H](O)C(=O)Nc1c(I)c(C(=O)NC(CO)CO)c(I)c(C(=O)NC(CO)CO)c1I | 5.09% [at 35.3 µM] (inactive) |
| COC(=O)[C@H]1[C@H]2C[C@@H]3c4[nH]c5cc(OC)ccc5c4CCN3C[C@H]2C[C@@H](OC(=O)COc2ccc(OC)cc2)[C@@H]1OC | 0.435% [at 35.3 µM] (inactive) |
| Nc1nc(F)nc2c1ncn2[C@@H]1O[C@H](CO)[C@@H](O)[C@@H]1O | 7.71% [at 35.3 µM] (inactive) |

| Compound | viability change, negative = cytotoxic |
| --- | --- |
| CC(C)(C)CC(C)(C)N | -0.0054% (inactive) |
| CC(C)N1C(=O)c2ccccc2C1=O | 0.382% (inactive) |
| CCC(C(=O)NC(N)=O)c1ccccc1 (stereo not given) | -1.72% (inactive) |
| COC(=O)CCCCCCCCC(=O)OC | 2.93% (inactive) |
| O=S(=O)(c1cccc2cnccc12)N1CCCNCC1 | 2.78% [at 35.3 µM] (inactive) |
| O=C1CC2(CCCC2)CC(=O)N1 | 1.83% [at 35.3 µM] (inactive) |
| O=C(O)/C=C/c1ccc(Cn2ccnc2)cc1 | -0.636% [at 35.3 µM] (inactive) |
| Cn1cnc2c(=O)[nH]c(N)nc21 | 2.79% (inactive) |
| CCCC(C)CO (stereo not given) | 2.07% (inactive) |
| Oc1ccc2c(c1)OC[C@@H](N1CCC(O)(c3ccc(F)cc3)CC1)[C@H]2O | -5.8% [at 35.3 µM] (inactive) |
| COc1cccc(Br)c1 | 2.55% (inactive) |
| CC/C=C\CCCCO | 5.74% (inactive) |
| CCCCN(CCO)CCO | 3.77% (inactive) |
| Cc1nccn1CC1CCc2c(c3ccccc3n2C)C1=O (stereo not given) | -4.91% [at 35.3 µM] (inactive) |
| C=C(C)C1CC=C(C)C(O)C1 (stereo not given) | -0.698% (inactive) |
| CCCCNc1ccccc1 | -0.192% (inactive) |
| c1cc(CN2CCCCC2)cc(OCCCNc2nc3ccccc3s2)c1 | -23.3% [at 35.3 µM] (inactive) |
| Cc1ccccc1Br | 0.528% (inactive) |
| CC12CCC(CC1=O)C2(C)C (stereo not given) | 1.11% (inactive) |
| CCCCCCCCC=O | 0.232% (inactive) |
